Screens: PubChem, National Center for Advancing Translational Sciences (NCATS)
A selection: hits, their analogues and other compounds. The true share with any hit is near 12%.
BAZ2B inh: qHTS Assay for Inhibitors of BAZ2B | Bromodomain adjacent to zinc finger domain protein 2B (Homo sapiens), Q9UIF8 | AlphaScreen BAZ2B-H3K14Ac peptide displacement | Potency, µM (highest dose often 114 µM), without a hit: at the top dose activity change, negative = inhibition, most hits filed as inhibitors | 360,000 compounds, 4.4% hits; further: on the % scale 0 is the no-effect control and ±100 the full control effect; nearly all actives have a fitted effect of over 60% in size
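BAZ2B 50 nM plus b-H3(5-23)K14Ac 50 nM, PBS pH 7.4/0.01% Tween-20, 30 min RT; compound added (max 110 uM), 30 min RT; streptavidin donor/Ni-chelate acceptor beads 10 ug/mL final, 20 min dark; AlphaScreen read.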
HP1b chromo inh: HTS for Inhibitors of HP1-beta Chromodomain Interactions with Methylated Histone Tails; Chromobox protein homolog 1 (Homo sapiens), P83916; AlphaScreen HP1-beta / biotin-H3K9me3 peptide binding; Potency, µM (top dose mostly 114 µM), for the others: at the highest dose activity change, negative = inhibition, hits mostly inhibitors; 390,000 compounds, 0.56% hits; AID 540317, 2011; further: nearly all actives have a fitted effect of over 70% in size
Target sequence (P83916 whole entry, looked up): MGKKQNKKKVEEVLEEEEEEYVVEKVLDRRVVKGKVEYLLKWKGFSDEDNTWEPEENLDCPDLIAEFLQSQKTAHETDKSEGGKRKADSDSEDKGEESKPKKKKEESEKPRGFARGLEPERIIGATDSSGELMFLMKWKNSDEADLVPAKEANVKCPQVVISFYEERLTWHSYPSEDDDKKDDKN
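Compound inhibition of the preformed complex between 50 nM HP1-beta and 50 nM biotinylated H3K9me3 peptide was read by AlphaScreen. Buffer was PBS pH 7.4 with 0.01% Tween-20. Incubations ran 30 min at room temperature, with 10 ug/mL donor/acceptor beads.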
PLK1 PBD block: qHTS for Inhibitors of PLK1-PDB (polo-like kinase 1 - polo-box domain): Primary Screen; AID 720504, 2013; Plk1 PBD binding of FITC phosphopeptide, fluorescence polarization; Potency, µM, for the others: max response, negative = inhibition, usual class: inhibitors; Serine/threonine-protein kinase PLK1 (Homo sapiens), P53350; 360,000 compounds, 2.8% hits; further: series mostly up to about 57 µM; on the % scale 0 is the no-effect control and ±100 the full control effect; nearly all actives have a fitted effect of over 65% in size
Sfp PPTase inh: qHTS Assay for Inhibitors of Bacillus subtilis Sfp phosphopantetheinyl transferase (PPTase). Biochemical Sfp PPTase activity, qHTS. Potency, µM, for inactives: largest response in the series, negative = inhibition, hits mostly inhibitors. 310,000 compounds, 3.5% hits. AID 1490, 2009;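 further: the enzyme is Sfp with the accession as filed and its product quenches rhodamine fluorescence; 0% = enzyme reaction without inhibitor and -100% = no enzyme wells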
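Step 1, compound plus 15 nM Sfp-PPTase, 15 min, room temperature. Step 2, add rhodamine-CoA (5 uM) and BHQ-2-YbbR (12.5 uM). Step 3, read 525/598 nm fluorescence at 0 and 30 min.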
JMJD2A Tudor: qHTS Assay for Inhibitors of JMJD2A-Tudor Domain | Lysine-specific demethylase 4A (Homo sapiens), O75164 | AlphaScreen JMJD2A-Tudor / H3K4me3 peptide binding | Potency, µM (highest dose often 114 µM), for the others: at the highest dose activity change, negative = inhibition, actives largely listed as inhibitors | 390,000 compounds, 4.4% hits; further: on the % scale 0 is the no-effect control and ±100 the full control effect; nearly all actives have a fitted effect of over 50% in size
G9a inh: qHTS Assay for Inhibitors of Histone Lysine Methyltransferase G9a; Potency, µM (top dose mostly 102 µM), without a hit: at the highest dose activity, negative = inhibition, actives largely listed as inhibitors; Histone-lysine N-methyltransferase EHMT2 (Homo sapiens), Q96KQ7; 350,000 compounds, 8.8% hits; G9a H3K9 monomethylation, AlphaScreen, 2 h; further: on the % scale 0 is the no-effect control and ±100 the full control effect; nearly all actives have a fitted effect of over 75% in size
Target sequence (Q96KQ7 913-1193 limits assumed): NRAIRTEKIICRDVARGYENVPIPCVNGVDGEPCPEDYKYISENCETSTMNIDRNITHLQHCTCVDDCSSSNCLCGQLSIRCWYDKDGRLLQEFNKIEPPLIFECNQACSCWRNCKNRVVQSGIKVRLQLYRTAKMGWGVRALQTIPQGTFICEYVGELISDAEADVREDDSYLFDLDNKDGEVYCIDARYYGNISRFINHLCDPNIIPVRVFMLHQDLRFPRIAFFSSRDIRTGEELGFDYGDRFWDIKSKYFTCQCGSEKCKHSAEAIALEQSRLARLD
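Signal arises when biotinylated H3K9 peptide, once monomethylated, bridges streptavidin donor and antibody-captured acceptor beads. Enzyme at 20 nM was preincubated 15 min with test compounds; peptide 500 nM and SAM 20 uM then reacted for 2 h.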
Starred values were filed as active, the others as inactive; [ ] = another dose, or the depositor's remark. The call rests on the fitted dose curve; in most records, active means well fitted curve in the direction sought with a large enough effect; inconclusive means small, poorly fitted or top-dose-only effect, or another doubt; inactive means no such curve, though single readings can be large; an effect the other way counts as inactive or inconclusive. Potency means the concentration at half of the fitted maximal effect.

What do the screens show for `CC(=O)NCCNc1ncnc2ccc(-c3ccc4c(c3)OCO4)cc12`?
Sfp PPTase inh: -5.4%; G9a inh: -29.0%[0.501 µM]

What do the screens show for `COC(=O)CC1C(=O)NCCN1C(=O)c1ccccc1` (configuration not stated)?
BAZ2B inh: 9.7%; HP1b chromo inh: 33.5%; PLK1 PBD block: 3.1%; Sfp PPTase inh: 14.4%; JMJD2A Tudor: -2.3%; G9a inh: 8.0%[12.7 µM]

How did Cc1ccc(Cl)cc1N1CCN(C(=O)c2c(C)oc3ncnc(N4CCOCC4)c23)CC1 do in these assays?
BAZ2B inh: -1.2%[57.1 µM]; HP1b chromo inh: 20.7%; JMJD2A Tudor: -2.6%; G9a inh: -10.2%[59 µM]

What do the screens show for `OC[C@H]1NC[C@@H](O)[C@@H](O)[C@H]1O`?
Sfp PPTase inh: -20.4%

How did O=C(CSc1nncc(=O)[nH]1)NCc1ccccc1 do in these assays?
BAZ2B inh: inconclusive; HP1b chromo inh: 0.3%; PLK1 PBD block: 26.7µM*; Sfp PPTase inh: -7.5%; JMJD2A Tudor: 39.8µM*; G9a inh: 56.2µM*

Results for Cc1[nH]nc2c1C(c1ccc(-c3ccc(Cl)cc3)o1)C(C#N)=C(N)O2 (configuration not stated) ?
BAZ2B inh: 39.8µM*; HP1b chromo inh: -25.9%; PLK1 PBD block: inconclusive; Sfp PPTase inh: -18.4%; JMJD2A Tudor: inconclusive; G9a inh: 79.4µM*

What do the screens show for `C=CCn1c(-c2csc(-c3ccc(Cl)cc3)n2)n[nH]c1=S`?
BAZ2B inh: 13.7%; HP1b chromo inh: 36.8%; PLK1 PBD block: -12.1%; Sfp PPTase inh: 0.5%; JMJD2A Tudor: -9.4%; G9a inh: inconclusive

Results for Cn1c(CNC(=O)c2ccc3c(c2)OCO3)nnc1SCC(=O)Nc1ccc(F)cc1 ?
BAZ2B inh: -14.5%; HP1b chromo inh: -0.9%; PLK1 PBD block: -0.9%; Sfp PPTase inh: 18.3%; JMJD2A Tudor: -0.4%; G9a inh: -6.1%

What do the screens show for `COc1ccc2c(c1)c(C(O)CN1CCC(Cc3ccccc3)CC1)c(C)n2C` (configuration not stated)?
BAZ2B inh: 35.5µM*; HP1b chromo inh: inconclusive; PLK1 PBD block: -2.4%; Sfp PPTase inh: 3.1%; JMJD2A Tudor: 28.2µM*; G9a inh: inconclusive

Results for CCOc1cc(/C=C2/N=C(C)C(C(=O)OC)=C2O)ccc1O ?
BAZ2B inh: -10.5%; HP1b chromo inh: 6.1%; PLK1 PBD block: 38.7%; Sfp PPTase inh: -4.0%; JMJD2A Tudor: -12.9%; G9a inh: 44.7µM*

What do the screens show for `COc1ccc(C(=O)COC(=O)c2cccnc2Cl)c(OC)c1`?
BAZ2B inh: 50.1µM*; HP1b chromo inh: 6.0%; PLK1 PBD block: -4.3%; Sfp PPTase inh: 7.5%; JMJD2A Tudor: -29.2%; G9a inh: -29.0%

What do the screens show for `CCN(CC)C(c1ccc(F)cc1)c1nnnn1C1CCCCC1` (configuration not stated)?
BAZ2B inh: -30.6%; HP1b chromo inh: 31.6%; PLK1 PBD block: -4.5%; Sfp PPTase inh: 5.8%; JMJD2A Tudor: 7.4%; G9a inh: 89.1µM*

Results for O=C(COC(=O)COc1ccccc1F)NCCc1ccc(F)cc1 ?
BAZ2B inh: -1.6%; HP1b chromo inh: 52.9%; PLK1 PBD block: 4.3%; JMJD2A Tudor: 11.0%; G9a inh: 22.8%[2.33 µM]

Results for CCC(=O)N(CCc1ccccc1)Cc1cc2cccc(C)c2[nH]c1=O ?
BAZ2B inh: 37.1%; HP1b chromo inh: 34.0%; PLK1 PBD block: -4.4%; Sfp PPTase inh: 6.2%; JMJD2A Tudor: -21.1%
